Compounds with a hit are over-represented: about 13% of the library has one in this group of screens.
USP8 inh – blocks human USP8 ubiquitin-rhodamine cleavage | P40818 | purified USP8, Ub-rhodamine cleavage fluorescence, 30 min | inhibition, % at 20 µM | 4.2% of 47,000 active
USP10 block – human USP10 deubiquitinase inhibition; Q14694; purified USP10, Ub-rhodamine fluorescence, 60 min; inhibition, % at 20 µM; 1.1% of 47,000 active
USP28 inh – blocks human USP28 ubiquitin-rhodamine cleavage | Q96RU2 | purified USP28, Ub-rhodamine cleavage fluorescence, 30 min | inhibition, % at 25 µM | 3% of 47,000 active | AID 1645857
USP30 block – inhibitors of human USP30 deubiquitinase; inhibition, % at 25 µM; 5.3% of 47,000 active; purified USP30, Ub-rhodamine cleavage fluorescence
USP17 inh – blocks human USP17 ubiquitin-rhodamine cleavage; A8MUK1; purified USP17, Ub-rhodamine cleavage fluorescence, 3 h; inhibition, % at 50 µM; 6.5% of 47,000 active; AID 1645855
Target sequence (A8MUK1 whole entry, looked up): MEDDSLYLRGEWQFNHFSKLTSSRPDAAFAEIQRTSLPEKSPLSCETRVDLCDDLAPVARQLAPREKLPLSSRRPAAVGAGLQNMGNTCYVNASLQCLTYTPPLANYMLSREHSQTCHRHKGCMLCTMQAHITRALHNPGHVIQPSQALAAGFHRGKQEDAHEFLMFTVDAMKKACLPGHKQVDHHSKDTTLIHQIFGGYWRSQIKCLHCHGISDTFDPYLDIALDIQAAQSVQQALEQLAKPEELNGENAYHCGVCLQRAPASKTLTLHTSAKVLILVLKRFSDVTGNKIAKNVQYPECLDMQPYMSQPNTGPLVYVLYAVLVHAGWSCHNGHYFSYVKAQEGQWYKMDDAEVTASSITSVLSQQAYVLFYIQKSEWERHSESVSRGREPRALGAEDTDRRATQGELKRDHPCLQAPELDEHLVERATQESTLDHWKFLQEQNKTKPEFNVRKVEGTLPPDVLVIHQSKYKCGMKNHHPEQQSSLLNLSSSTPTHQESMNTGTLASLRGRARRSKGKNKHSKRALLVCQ
Hits are given with their value; 0 = inactive; - = no result shown. No stated cut-off is given here; in the data, active means inhibition above about 30%; inactive means the rest.

SMILES	USP8 inh	USP10 block	USP28 inh	USP30 block	USP17 inh
CN(CC(=O)Nc1ccc2c(c1)OCO2)S(=O)(=O)c1cccs1	49.9	0	0	0	0
CS(=O)(=O)c1ccc(CN2CC[C@H]3COC(=O)N(Cc4ccccc4)[C@@H]3C2)cc1	0	0	0	0	0
Cc1nc(NC(=O)CN2CCCCC2Cn2cncn2)sc1C (stereo not drawn)	0	0	0	0	0
O=c1[nH]c(C2CCN(S(=O)(=O)c3cccc4ccccc34)CC2)nc2c1nnn2Cc1ccccc1Cl	0	0	33	31	0
Cn1c(C(=O)NCc2ccc(F)cc2)cc2sc(Cl)cc21	0	0	0	34	0
CS(=O)(=O)c1cccc(C(=O)Nc2nc(-c3ccncc3)cs2)c1	0	0	0	0	0
O=C(c1ccc(Cn2c(=O)[nH]c3ccccc3c2=O)cc1)N1CCN(Cc2ccc3c(c2)OCO3)CC1	0	0	0	0	33
O=c1[nH]c(C2CCN(S(=O)(=O)c3ccc(S(=O)(=O)NC4CCCC4)cc3)CC2)nc2c1nnn2Cc1cccc(Cl)c1	0	37	38	59	0
O=C(NCCC1=CCCCC1)c1cnn2c3c(cnc12)CCCCCC3	0	0	0	38	0
CCN1CCN(C(=O)Cn2c(=O)[nH]c3c(-c4ccccc4)c[nH]c3c2=O)CC1	0	0	0	0	0
O=C1COc2ccccc2C/C=C/CC2(CCN(Cc3ccccn3)CC2)C(=O)NCCN1	0	0	0	0	0
Cn1c(O)c(C2=Nc3ccccc3SC(c3cccc(O)c3)C2)c(=O)[nH]c1=O (stereo not drawn)	0	0	0	0	39
CCc1ccc(N2C(=O)c3ccccc3C2C(=O)NCc2ccccc2OC)cc1 (stereo not drawn)	0	0	0	63.1	67.6
Cc1ccsc1C1CCCCCN1S(=O)(=O)c1ccccc1F (stereo not drawn)	32	0	0	0	0
O=C(C(Sc1ccccc1)c1ccccc1)N1CCN(c2cccc(C(F)(F)F)c2)CC1 (stereo not drawn)	0	0	0	31	-
Cc1cccc(NC(=O)CSc2nnc(-c3n[nH]c4c3CCC4)n2N)c1C	51	0	0	38	67
CCc1ccc(NC(=O)COc2ccc(-c3nc(CC)no3)cc2)cc1	0	0	0	0	0
Cc1ccc(S(=O)(=O)NCC(=O)OC(C(=O)Nc2cc(C)ccc2C)c2ccccc2)cc1 (stereo not drawn)	0	0	0	47	51
O=C(COc1ccc2c(c1)CCC2)Nc1ccc2c(c1)CCC2	0	0	0	0	59.1
COc1ccc(S(=O)(=O)NCCn2c(C)cc3ccccc32)cc1	0	0	0	0	0
Cc1ccccc1N1C(=O)N(c2ccccc2)C2CS(=O)(=O)CC21 (stereo not drawn)	0	0	0	0	0
CC1Cc2ccccc2N1C(=O)CSc1nnc(-c2ccc3c(c2)OCCO3)n1C (stereo not drawn)	0	0	0	0	0
Cc1ccccc1NC(=O)Cn1c(C)ncc(C(=O)NC2CC2)c1=O	0	0	0	0	0
CCn1c(SCC(=O)N2CCc3ccccc32)nnc1C1CC1	0	0	-	-	0
COc1cccc(-c2cc(CNC(=O)COc3ccc(F)cc3)no2)c1	0	0	0	35.2	0
SMILES	USP8 inh	USP10 block	USP28 inh	USP30 block	USP17 inh
Cc1cc(-c2ccnc3c(C#N)cnn23)c(C)s1	0	0	0	0	67
C=CCNC(=O)c1cc2c(=O)n3cccc(C)c3nc2n1CCCOC	0	0	0	0	0
O=C(Cc1n[nH]c(Cc2ccc(F)cc2)n1)Nc1cccc(F)c1	0	0	0	0	-
CC1=NS(=O)(=O)N(Cc2ccccc2)C=C1C(=O)Nc1cccc(C)c1	0	0	0	0	0
Cc1ccc(S(=O)(=O)Nc2ccc(Cl)cc2)cc1NC(=O)CC(=O)c1ccccc1	51	0	0	0	38
Fc1ccccc1-c1noc(N2CCN(c3ccccc3)CC2)n1	0	0	0	0	0
CC(=O)Nc1c(-c2ccc(C)cc2)c(C)nn1-c1ccc(C(=O)Nc2cccc(C#N)c2)cc1	0	0	0	0	49
Cc1ccc(C(=O)N2CCc3cc(-c4nc(NC(=O)CN5CCCCCC5)sc4C)ccc32)cc1	0	0	0	0	0
N#Cc1cc2c(nc1SCC(=O)NCc1ccccc1)CCCC2	0	0	0	0	59
Cc1cc(C)cc(NC(=O)CSc2ccc3nnc(-c4ccccn4)n3n2)c1	0	0	0	0	0
Cc1ccc(NC(=O)c2oc3ccccc3c2NC(=O)COc2ccc(C)cc2)cc1	0	0	0	0	0
CCOC(=O)N1CCN(C(=O)c2ccc(CNS(=O)(=O)c3ccc(NC(C)=O)cc3)cc2)CC1	0	0	0	0	0
